Measured values reported in PubChem BioAssay.

Experiment: HepG2 cell viability effects, profiling panel, calcein-AM fluorescence, 48 h, basal (AID 1164); note: test concentration not given here
Settings: higher = more signal

SMILES	z-score
CN(C)C(=O)[C@@]1(CCS(=O)(=O)c2ccccc2)N=C(c2ccc(OCCCO)cc2)O[C@H]1c1ccccc1CN=[N+]=[N-]	-0.294
Cc1ccc(S[C@]2(C(=O)NCc3ccccc3)CC(=O)N(C3Cc4ccccc4C3)[C@@H]2c2ccc(CO)cc2I)cc1	1.54
C=C(C)[C@@H]1CC=C(C(O)C2C=CC3C(=O)N(C4CCCCC4)C(=O)C3N2Nc2ccc(OC)cc2)CC1 (stereo partly specified)	0.319
CC(C)(C)N1CC=CC23O[C@@H]4C=CCCOC(=O)C4[C@H]2C(=O)N(CCCO)[C@@H]3C1=O (stereo partly specified)	0.15
CN(C)C(=O)[C@]1(Cc2ccccc2N=[N+]=[N-])N=C(c2ccc(OCCCO)cc2)O[C@@H]1c1ccccc1CN=[N+]=[N-]	-0.386
COC(=O)[C@@]1(Cc2ccc(OC)cc2)[C@H]2c3cc(C(=O)N4CCCC4)n(Cc4ccc(C)o4)c3C[C@H]2CN1C(=O)c1ccccc1	-5.75
[N-]=[N+]=NCc1ccccc1C[C@]1(C(=O)NCCN2CCOCC2)N=C(c2ccc(OCCCO)cc2)O[C@H]1c1ccccc1	-0.493
CCCCCCC#C[Si](O[C@H](c1ccccc1)c1cn(Cc2cccc(Cl)c2)nn1)(C(C)C)C(C)C	0.761
COCCOC(=O)N1C(=O)[C@@]2(c3cc(C#CC4(O)CCCCCC4)ccc31)[C@H](C(=O)N1CCN(c3ncccn3)CC1)[C@H]1C(=O)O[C@H](c3ccccc3)[C@H](c3ccccc3)N1[C@@H]2c1ccc(O)cc1	0.871
COc1ccc(C(=O)Nc2ccc3c(c2)[C@]2(O[C@@H](CCO)[C@H]([Si](C)(C)c4ccc(OC)cc4)[C@H]2C)C(=O)N3Cc2ccccc2)cc1	-2.56
COc1ccc([Si](C)(C)[C@@H]2[C@@H](CCO)O[C@]3(C(=O)N(Cc4ccccc4)c4ccc(N5CCCCC5=O)cc43)[C@H]2C)cc1	-1.02
C#CCNS(=O)(=O)N(C)C	0.759
COCCCNC(=O)[C@]1(CCS(=O)(=O)c2ccccc2)N=C(c2ccc(OCCCO)cc2)O[C@@H]1c1ccccc1	0.9
CC(=O)NCCCC[C@@H]1NC(=O)[C@@H]2C[C@H](C(=O)NCCCC[N+](C)(C)C)[C@H](c3cccc(OCCO)c3)N2C1=O	-0.776
CCCC[C@@H](O)C1=C(COc2ccccc2)Cn2c(=O)n(-c3ccccc3)c(=O)n2[C@H]1CO	-0.0994
C=CCOC(=O)[C@H]1[C@@H]2C(=O)O[C@@H](c3ccccc3)[C@@H](c3ccccc3)N2[C@@H](c2ccc(OCCOC(=O)[C@H]3C[C@H]4C(=O)N[C@@H](CCCCN(C)C)C(=O)N4[C@H]3c3ccc(O)cc3)cc2)[C@]12C(=O)Nc1ccccc12	-0.434
C=CCNC(=O)[C@H]1[C@@H]2C(=O)O[C@@H](c3ccccc3)[C@@H](c3ccccc3)N2[C@@H](c2ccc(OCCO)cc2)[C@]12C(=O)N(C(=O)OCCOC)c1ccc(C#CC3=CCCCC3)cc12	-0.546
COC(=O)[C@@]1(Cc2ccccc2)[C@H]2c3cc(C(=O)N4CCCC4)n(Cc4ccc(OC(F)(F)F)cc4)c3C[C@H]2CN1C(=O)c1ccccc1	-1.56

SMILES	z-score
COc1ccc([Si](C)(C)[C@H]2[C@H](CCn3cc(CCO)nn3)O[C@@]3(C(=O)N(Cc4cccc(N5C(=O)c6cccc7cccc5c67)c4)c4ccccc43)[C@@H]2C)cc1	-4.39
COC(=O)[C@@]1(Cc2ccc(F)cc2)[C@H]2c3cc(C(=O)N4CCCC4)n(Cc4ccccc4)c3C[C@H]2CN1C(=O)c1ccccc1	-0.579
CCC[C@@H]1C[C@@]1(CCC)[C@@H](NC(=O)c1ccco1)c1ccc(Cl)cc1	-1.06
C[C@@]1([C@@H](NC(=O)c2cccs2)c2ccc(-c3ccccc3)cc2)C[C@H]1C1CCCCC1	-0.644
O=C1O[C@H](c2ccccc2)[C@H](c2ccccc2)N2[C@H]1[C@@H](C(=O)N1CCN(c3ncccn3)CC1)[C@]1(C(=O)Nc3ccc(C#CCCO)cc31)[C@H]2c1ccccc1OCCO	0.313
C=C(COC)C(=O)CC[C@H](OC(=O)c1ccccc1-c1ccccc1C(=O)O)c1ccc(CO)o1	-0.985
COCC(=C=CC[C@@H](O)c1ccccc1OCCO)C[C@@H](O)c1ccccn1	-0.0698
COC(=O)C(CC#Cc1ccc2c(c1)[C@]1(C(=O)N2)[C@H](c2ccc(OCCO)cc2)N2[C@H](c3ccccc3)[C@H](c3ccccc3)OC(=O)[C@H]2[C@@H]1C(=O)O)C(=O)OC	1.45
COCCCNC(=O)[C@]1(Cc2ccccc2CN=[N+]=[N-])N=C(c2ccc(OCCCO)cc2)O[C@@H]1c1ccccc1CN=[N+]=[N-]	-0.918
C=C(C(=O)CC[C@H](OC(=O)c1cccnc1)c1ccc(OCCO)cc1)C(C)C	-0.823
CC(C)CNC(=O)[C@@]1(C)c2ccccc2C(=O)N(Cc2ccccc2)[C@H]1c1ccc(CO)cc1	-0.323
CC(C)(C)OC(=O)CC[C@]1(C(=O)O)COC(c2ccc(OCCCO)cc2)=N1	0.218
COc1ccc([Si](C)(C)[C@@H]2[C@@H](CC(=O)N(CCO)Cc3ccccc3)O[C@]3(C(=O)N(Cc4ccc(N5CCOC5=O)cc4)c4ccccc43)[C@H]2C)cc1	-1.94
CCCCC=C[C@@H](NC(=O)CCc1ccccc1)c1ccccc1	-3.43
C=C(/C(=C/C[C@@H](OC(=O)c1ccncc1)c1ccccc1OCCO)c1cnc2ccccc2c1)C(C)C	-3.15
C=C(CCCC)/C(=C/C[C@@H](OC(=O)c1ccncc1)c1ccccc1OCCO)c1cc(C(=O)OC)ccc1OC	0.949
CC(C)N1C(=O)c2ccccc2[C@](C)(C(=O)O)[C@@H]1c1ccc(CO)cc1	-0.876
COC(=O)[C@@]1(Cc2ccc(OC)cc2)[C@H]2c3cc(C(=O)N(C)C)n(Cc4cc(C)n(C)n4)c3C[C@H]2CN1C(=O)c1ccccc1	-0.384
